Laboratory results as given in the supplement of paper PMC10849652.
About 7,900 targets were measured; listed, in parts, are those with a hit and a random draw of the rest. About 0.6% of all pairs of compound and target were hits. Values without a mark were called inactive.

How the values were obtained:
Assay in all cases: log2 fold change, soluble protein after heating vs DMSO (PISA); higher = thermal stabilisation; K562 cells, 10 uM, 30 min; active = over 0.2 and 3.5 SD of the protein, either way, in both replicates (recomputed)
[1] = compound: CC1=C(C=C(C=C1)NC(=O)C2=CC(=CC=C2)C(C)(C)C#N)NC3=CC4=C(C=C3)N=CN(C4=O)C
How it was run: (§1)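 Soluble protein was quantified by TMTpro 16plex LC-MS/MS after channel sums were equalised. It was obtained as the supernatant after 21,000xg for 90 min from pooled aliquots of K562 cells (2×10^6 cells/mL, 10 μM compound, 30 min) heated for 3 min across 48°C-58°C and extracted in PBS with 0.5% NP-40 at 4°C. Thermal stability values are relative to control samples and come from duplicates. They are given as log2 fold changes.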

[2] = compound: CC1=C(C=C(C=C1)NC(=O)C2=CC(=CC=C2)N(C)C)NC(=O)C3=CC=C(C=C3)O
How it was run: as §1

[3] = compound: CC1=CC=C(C=C1)SC2=C3C=C(SC3=CN=C2)C(=O)N
How it was run: as §1

[4] = compound: CC1=NC(=CC=C1)C2=C(N=C(N2)C(C)(C)C)C3=CC4=NC=CN=C4C=C3
How it was run: as §1

Nexturastat A = compound: CCCCN(Cc1ccc(C(=O)NO)cc1)C(=O)Nc1ccccc1 [Nexturastat A]
How it was run: as §1

vemurafenib = compound: CCCS(=O)(=O)Nc1ccc(F)c(C(=O)c2c[nH]c3ncc(-c4ccc(Cl)cc4)cc23)c1F [vemurafenib]
How it was run: as §1

[5] = compound: CCCS(=O)(=O)Nc1ccc(F)c(C(=O)c2c[nH]c3ncc(Cl)cc23)c1F
How it was run: as §1

[6] = compound: CCCc1cc(C)[nH]c(=O)c1CNC(=O)c1cc(-c2ccnc(N3CCN(C)CC3)c2)cc2c1cnn2C(C)C
How it was run: as §1

givinostat = compound: CCN(CC)Cc1ccc2cc(COC(=O)Nc3ccc(C(=O)NO)cc3)ccc2c1 [givinostat]
How it was run: as §1

barasertib = compound: CCN(CCCOc1ccc2c(Nc3cc(CC(=O)Nc4cccc(F)c4)[nH]n3)ncnc2c1)CCOP(=O)(O)O [barasertib]
How it was run: as §1

Chain of UniProt P18846 (P18846 whole entry, looked up): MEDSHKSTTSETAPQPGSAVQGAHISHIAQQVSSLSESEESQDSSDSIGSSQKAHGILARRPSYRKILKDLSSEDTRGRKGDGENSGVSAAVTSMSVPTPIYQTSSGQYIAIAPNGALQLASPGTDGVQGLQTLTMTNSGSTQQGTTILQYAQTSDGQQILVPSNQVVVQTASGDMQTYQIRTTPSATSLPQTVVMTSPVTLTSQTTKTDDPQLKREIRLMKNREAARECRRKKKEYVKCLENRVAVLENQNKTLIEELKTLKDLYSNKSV
Chain of UniProt P02749 (P02749 whole entry, looked up): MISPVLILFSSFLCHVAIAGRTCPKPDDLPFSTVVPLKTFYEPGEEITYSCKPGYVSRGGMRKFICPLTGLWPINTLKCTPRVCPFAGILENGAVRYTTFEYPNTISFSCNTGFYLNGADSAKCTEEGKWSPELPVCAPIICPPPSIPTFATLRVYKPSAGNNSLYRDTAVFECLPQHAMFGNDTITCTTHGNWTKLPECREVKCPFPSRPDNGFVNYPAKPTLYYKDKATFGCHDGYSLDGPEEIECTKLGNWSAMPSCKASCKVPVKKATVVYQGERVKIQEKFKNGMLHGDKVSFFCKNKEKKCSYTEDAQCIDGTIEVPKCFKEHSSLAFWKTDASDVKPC
Chain of UniProt P55196 (P55196 whole entry, looked up): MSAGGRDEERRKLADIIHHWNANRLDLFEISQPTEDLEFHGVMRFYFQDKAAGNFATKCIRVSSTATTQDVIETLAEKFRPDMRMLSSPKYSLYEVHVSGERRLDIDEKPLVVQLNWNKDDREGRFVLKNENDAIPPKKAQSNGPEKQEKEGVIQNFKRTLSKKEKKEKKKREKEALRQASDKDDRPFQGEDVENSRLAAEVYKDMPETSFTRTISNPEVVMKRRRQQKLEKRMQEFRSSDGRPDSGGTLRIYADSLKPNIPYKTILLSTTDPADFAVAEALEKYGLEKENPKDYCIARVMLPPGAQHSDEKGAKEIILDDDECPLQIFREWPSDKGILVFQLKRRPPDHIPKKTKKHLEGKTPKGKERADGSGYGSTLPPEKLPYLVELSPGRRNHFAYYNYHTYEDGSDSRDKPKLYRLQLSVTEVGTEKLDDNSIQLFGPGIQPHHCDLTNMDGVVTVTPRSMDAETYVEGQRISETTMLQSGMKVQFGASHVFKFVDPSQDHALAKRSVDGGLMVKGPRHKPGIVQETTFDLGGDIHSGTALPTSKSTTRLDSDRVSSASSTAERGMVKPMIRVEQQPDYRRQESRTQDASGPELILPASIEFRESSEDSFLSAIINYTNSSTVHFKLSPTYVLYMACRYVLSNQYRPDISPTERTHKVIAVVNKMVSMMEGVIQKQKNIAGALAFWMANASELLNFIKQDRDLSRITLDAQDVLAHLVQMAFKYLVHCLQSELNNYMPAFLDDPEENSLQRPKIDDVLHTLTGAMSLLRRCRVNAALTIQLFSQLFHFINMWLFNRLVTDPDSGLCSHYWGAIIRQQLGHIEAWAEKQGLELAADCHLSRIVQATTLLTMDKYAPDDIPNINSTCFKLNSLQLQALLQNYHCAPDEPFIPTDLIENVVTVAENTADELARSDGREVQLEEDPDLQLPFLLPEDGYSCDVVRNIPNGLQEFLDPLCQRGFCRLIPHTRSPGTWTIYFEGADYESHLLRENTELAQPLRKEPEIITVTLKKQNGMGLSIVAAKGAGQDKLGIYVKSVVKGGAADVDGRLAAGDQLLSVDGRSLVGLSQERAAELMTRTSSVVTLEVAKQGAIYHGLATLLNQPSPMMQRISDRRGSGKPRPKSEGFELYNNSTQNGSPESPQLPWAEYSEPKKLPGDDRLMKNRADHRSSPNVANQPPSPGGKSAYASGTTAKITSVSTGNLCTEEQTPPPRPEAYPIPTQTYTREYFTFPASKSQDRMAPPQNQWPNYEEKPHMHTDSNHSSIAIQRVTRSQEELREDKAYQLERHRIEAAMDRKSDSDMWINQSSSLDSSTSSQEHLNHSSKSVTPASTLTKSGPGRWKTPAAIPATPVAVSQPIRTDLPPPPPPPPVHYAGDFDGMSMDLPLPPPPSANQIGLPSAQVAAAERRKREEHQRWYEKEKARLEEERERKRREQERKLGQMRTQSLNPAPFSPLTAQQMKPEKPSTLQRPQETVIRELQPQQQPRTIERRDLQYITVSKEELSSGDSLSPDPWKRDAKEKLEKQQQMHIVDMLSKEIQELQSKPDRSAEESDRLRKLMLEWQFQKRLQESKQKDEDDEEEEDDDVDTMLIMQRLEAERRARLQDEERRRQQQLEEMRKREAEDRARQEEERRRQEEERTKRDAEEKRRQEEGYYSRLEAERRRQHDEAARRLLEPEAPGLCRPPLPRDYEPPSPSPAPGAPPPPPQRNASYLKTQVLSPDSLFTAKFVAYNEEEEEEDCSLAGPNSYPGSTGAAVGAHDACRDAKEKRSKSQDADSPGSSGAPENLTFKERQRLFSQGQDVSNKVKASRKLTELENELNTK
Chain of UniProt Q9H7T9 (Q9H7T9 whole entry, looked up): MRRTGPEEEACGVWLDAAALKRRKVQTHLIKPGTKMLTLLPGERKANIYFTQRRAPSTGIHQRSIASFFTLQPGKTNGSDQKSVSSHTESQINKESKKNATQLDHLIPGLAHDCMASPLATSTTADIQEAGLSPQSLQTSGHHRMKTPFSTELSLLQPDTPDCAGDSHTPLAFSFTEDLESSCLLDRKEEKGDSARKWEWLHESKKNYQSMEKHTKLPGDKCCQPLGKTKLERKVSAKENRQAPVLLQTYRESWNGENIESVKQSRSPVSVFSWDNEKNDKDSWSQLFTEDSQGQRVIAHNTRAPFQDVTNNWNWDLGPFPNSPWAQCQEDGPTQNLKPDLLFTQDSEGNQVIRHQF
Chain of UniProt Q9UI12 (Q9UI12 whole entry, looked up): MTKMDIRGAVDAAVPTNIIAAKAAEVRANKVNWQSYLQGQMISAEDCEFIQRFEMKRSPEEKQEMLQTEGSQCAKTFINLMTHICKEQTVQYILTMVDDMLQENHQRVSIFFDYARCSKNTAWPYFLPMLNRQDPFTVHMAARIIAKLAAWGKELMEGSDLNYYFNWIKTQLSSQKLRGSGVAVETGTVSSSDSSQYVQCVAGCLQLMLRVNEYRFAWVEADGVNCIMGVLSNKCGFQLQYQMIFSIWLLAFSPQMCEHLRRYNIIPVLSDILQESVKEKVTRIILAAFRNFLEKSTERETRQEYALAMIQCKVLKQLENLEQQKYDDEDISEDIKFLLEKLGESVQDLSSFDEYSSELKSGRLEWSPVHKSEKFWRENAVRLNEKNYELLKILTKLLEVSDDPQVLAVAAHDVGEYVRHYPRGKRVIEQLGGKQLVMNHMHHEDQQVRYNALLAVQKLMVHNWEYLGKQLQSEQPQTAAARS
Chain of UniProt O75882 (O75882 whole entry, looked up): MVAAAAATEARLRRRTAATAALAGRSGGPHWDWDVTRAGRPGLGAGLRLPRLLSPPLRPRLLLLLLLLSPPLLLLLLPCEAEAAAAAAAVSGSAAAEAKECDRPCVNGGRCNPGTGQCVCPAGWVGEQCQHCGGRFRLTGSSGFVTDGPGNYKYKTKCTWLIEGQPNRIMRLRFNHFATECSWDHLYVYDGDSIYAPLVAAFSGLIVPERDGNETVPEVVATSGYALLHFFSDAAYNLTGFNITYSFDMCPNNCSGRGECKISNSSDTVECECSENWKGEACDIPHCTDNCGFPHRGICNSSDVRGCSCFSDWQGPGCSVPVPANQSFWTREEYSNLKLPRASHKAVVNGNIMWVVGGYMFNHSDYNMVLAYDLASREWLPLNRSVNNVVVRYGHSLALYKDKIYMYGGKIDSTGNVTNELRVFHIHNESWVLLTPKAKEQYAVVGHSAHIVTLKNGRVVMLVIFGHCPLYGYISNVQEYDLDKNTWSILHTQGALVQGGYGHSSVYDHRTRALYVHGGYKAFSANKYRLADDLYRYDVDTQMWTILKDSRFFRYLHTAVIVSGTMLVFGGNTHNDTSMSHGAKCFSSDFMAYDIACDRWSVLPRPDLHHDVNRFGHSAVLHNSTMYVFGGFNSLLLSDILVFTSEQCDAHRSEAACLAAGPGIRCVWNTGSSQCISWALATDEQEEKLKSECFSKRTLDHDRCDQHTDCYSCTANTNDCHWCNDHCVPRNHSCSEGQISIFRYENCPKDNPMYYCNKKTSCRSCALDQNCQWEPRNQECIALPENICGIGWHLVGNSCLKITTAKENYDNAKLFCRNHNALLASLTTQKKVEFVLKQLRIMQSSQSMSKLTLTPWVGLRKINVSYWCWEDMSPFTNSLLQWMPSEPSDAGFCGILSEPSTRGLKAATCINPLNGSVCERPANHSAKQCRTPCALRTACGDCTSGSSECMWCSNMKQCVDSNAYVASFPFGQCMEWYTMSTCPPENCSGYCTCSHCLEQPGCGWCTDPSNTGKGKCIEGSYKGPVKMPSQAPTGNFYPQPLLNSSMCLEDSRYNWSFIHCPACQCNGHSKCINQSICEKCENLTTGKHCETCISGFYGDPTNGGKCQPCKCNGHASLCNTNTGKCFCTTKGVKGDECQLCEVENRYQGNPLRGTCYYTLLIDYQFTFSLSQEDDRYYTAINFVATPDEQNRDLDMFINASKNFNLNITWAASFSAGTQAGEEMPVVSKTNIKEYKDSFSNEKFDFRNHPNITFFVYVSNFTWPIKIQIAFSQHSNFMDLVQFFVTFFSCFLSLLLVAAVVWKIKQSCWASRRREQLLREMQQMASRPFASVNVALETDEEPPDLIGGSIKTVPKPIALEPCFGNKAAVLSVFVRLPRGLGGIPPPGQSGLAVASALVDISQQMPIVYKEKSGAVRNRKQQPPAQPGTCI
Chain of UniProt Q6QNY0 (Q6QNY0 whole entry, looked up): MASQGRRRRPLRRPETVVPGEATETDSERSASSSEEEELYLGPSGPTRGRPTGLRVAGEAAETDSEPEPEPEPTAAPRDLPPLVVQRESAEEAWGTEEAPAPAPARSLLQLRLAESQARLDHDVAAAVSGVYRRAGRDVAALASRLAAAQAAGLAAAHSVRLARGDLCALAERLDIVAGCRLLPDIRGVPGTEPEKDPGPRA

Target	log2 fold change [1]	log2 fold change [2]	log2 fold change [3]	log2 fold change [4]	log2 fold change (Nexturastat A)	log2 fold change (vemurafenib)	log2 fold change [5]	log2 fold change [6]	log2 fold change (givinostat)	log2 fold change (barasertib)
ACP1 isoform 2 (UniProt P24666)	0.008	-0.013	0.025	-0.008	0.08	0.031	0.026	0.043	0.058	0.074
APOH (UniProt P02749)	-0.346	0.265	0.055	0.192		0.225	-0.063	-0.611	0.046	-0.203
AGAP3 isoform 4 (UniProt Q96P47)	0.037	0.071	-0.039	-0.081	0.252		-0.022	0.089	0.113	0.199
ACO2 (UniProt Q99798)	0.071	-0.063	0.012	0.035	-0.073	0.055	0.027	-0.003	-0.014	0.037
AKR1C3 (UniProt P42330)	-0.034	-0.207	0.268	-0.007	0.022	-0.032	0.066	0.289	-0.003	0.014
APOBEC3G (UniProt Q9HC16)	-0.019	0.069	-0.064	-0.014	0.172	0.069	-0.083	0.051	0.129	0.019
ABCA3 (UniProt Q99758)	-0.029	0.011	-0.008	-0.035	-0.142	-0.161	-0.112		0.059	0.196
ANKZF1 (UniProt Q9H8Y5)	0.011	0	-0.055	-0.059	0.399	-0.011	-0.042	0.132	0.195	0.04
ARHGAP4 isoform 2 (UniProt P98171)	-0.14	0.039	-0.08			0.047	-0.049	-0.194	0.034	-0.466
ANK2 (UniProt Q01484)	-0.11	-0.031	0.019	0.026		-0.026	0.012	0.053	-0.047	0.031
ADAM15 (UniProt Q13444)	-0.045	0.056	0	-0.14	-0.016	-0.022	0.007		0.308	-0.043
AIFM2 (UniProt Q9BRQ8)	0.013	0	0	-0.017	0.019	-0.036	-0.026	0.021	0.011	-0.024
BAD (UniProt Q92934)	-0.198	0.007	-0.021	-0.051	-0.324 (active)	-0.076	-0.037	0.05	-0.133	-0.003
BTBD6 (UniProt Q96KE9)	-0.061	-0.108	0.003		0.531	0.002	0.007	-0.017	0.358	-0.017
ACTBL2 (UniProt Q562R1)	0.238	0.243	-0.385		-0.049	0.139	-0.41	0.073	-0.342	0.161
ALDH2 (UniProt P05091)	0.089	0.03	0.039	0.029	-0.264 (active)	0.044	-0.011	-0.012	0.016	0.003
BDH2 (UniProt Q9BUT1)	-0.051	-0.085	0.086	0.016		0.447 (active)	-0.077	-0.019	-0.033	-0.019
AHCYL1 (UniProt O43865)	-0.103	0.003	-0.061	0.011	0.014	-0.029	-0.015	-0.039	-0.026	-0.036
ASS1 (UniProt P00966)	-0.073	-0.015	-0.06		0.023	-0.042	0.003	0.004	0.031	-0.063
ABITRAM (UniProt Q9NX38)	0.011	-0.036	0.062	0.027	-0.114	0	0.095	-0.252		0.03
ACADVL isoform 3 (UniProt P49748)	-0.004	0.01	0.024	-0.002	-0.073	-0.009	0.01	-0.002	0.026	0.006
BRD3 (UniProt Q15059)	0.261	0.008	0.035	-0.003		0.198	-0.048	-0.017	-0.842 (active)	-0.339
BRD8 isoform 2 (UniProt Q9H0E9)	-0.013	-0.333	-0.044	-0.023	-0.023	0.183	0.06		-0.126	-0.039

Target	log2 fold change [1]	log2 fold change [2]	log2 fold change [3]	log2 fold change [4]	log2 fold change (Nexturastat A)	log2 fold change (vemurafenib)	log2 fold change [5]	log2 fold change [6]	log2 fold change (givinostat)	log2 fold change (barasertib)
ARRDC1 (UniProt Q8N5I2)	-0.061	0	0.071		0.021	0.048	0.039	0.023	0.136	-0.179
AMD1 (UniProt P17707)	0.013	-0.142	0.049	0.078	-0.048	-0.126	0.041	-0.027	0.07	0.016
ATP6V1H (UniProt Q9UI12)	0.028	-0.016	0.045	0.014	-0.008	-0.004	0.077	0.022	0.03	0.018
BLOC1S3 (UniProt Q6QNY0)	-0.03	0.049	0.046	0.052	-0.031	-0.049	-0.029	-0.058	-0.016	0.021
ATP7B (UniProt P35670)	-0.005	-0.113	0.028	0.032	-0.013	-0.001	0.032	0.036	-0.005	-0.02
BRIP1 (UniProt Q9BX63)	-0.049	-0.007	-0.009	-0.03	0.23	0.184	0.045		0.004	-0.162
AIF1 (UniProt P55008)	-0.042	-0.039	-0.056		0.048	-0.112	0		-0.057	-0.102
ALDH2 isoform 2 (UniProt P05091)	0.075	-0.049	-0.106		-0.103	-0.023	-0.141			0.099
BRD4 (UniProt O60885)	0.245	-0.272	0.071		-0.451 (active)	0.046	-0.003	0.017	-0.252	0.021
ATRN (UniProt O75882)	0.037		-0.034	-0.061	-0.135	-0.026	0.054	-0.003	0.026	-0.09
ADD1 isoform 4 (UniProt P35611)				0.098	0.024					0.03
ATP6V0A1 (UniProt Q93050)										-0.095
APH1A (UniProt Q96BI3)	-0.136		0.091	0.042		0.237	0.121	-0.085	0.021	0.002
AUNIP isoform 2 (UniProt Q9H7T9)	0.113		0.101			0.081	0.073		0.083	
BRAF (UniProt P15056)	0.15		0.02	-0.01	-0.053	0.148	0.144	-0.049	-0.031	0.022
BAP18 isoform 3 (UniProt Q8IXM2)								0.005	0.025	
ACSL6 isoform 1 (UniProt Q9UKU0)	0.075	-0.014			0.082	0.17		0.035	0.04	0.133
ARHGAP25 isoform 4 (UniProt P42331)					0.078	0.086		-0.052	0.307	-0.018
AZI2 (UniProt Q9H6S1)	-0.091	0.045				0.047			0.028	-0.023
ALG14 (UniProt Q96F25)		-0.13	0.045	0.068	-0.479	-0.053	0.052	-0.131	0.03	0.03
ATF1 (UniProt P18846)	-0.066		-0.113		-0.026	0.035	-0.016	0.002	0.003	0.079
ABCA4 (UniProt P78363)	-0.145	-0.068		-0.168	0.576 (active)			0.033	0.23	0.015
ABHD11 (UniProt Q8NFV4)		-0.065	-0.004	0.003	-0.028	0.139	-0.011	0.023	0.02	0.057

Target	log2 fold change [1]	log2 fold change [2]	log2 fold change [3]	log2 fold change [4]	log2 fold change (Nexturastat A)	log2 fold change (vemurafenib)	log2 fold change [5]	log2 fold change [6]	log2 fold change (givinostat)	log2 fold change (barasertib)
ACOX3 (UniProt O15254)	0.111		-0.192	-0.011	0.039	0.057	-0.009	0.184	-0.01	-0.035
ADD2 isoform 9 (UniProt P35612)	0.191	0.065	-0.067				-0.114	0.079		0.047
AP2M1 (UniProt C9JTK4)	-0.04			-0.033	0.009	-0.262		-0.172		-0.079
ANGEL1 (UniProt Q9UNK9)		-0.121		0.591 (active)		-0.079				0.033
BSCL2 isoform 4 (UniProt Q96G97)			-0.073		-0.174	0.179	-0.043	-0.124	0.052	0.199
AFDN isoform 1 (UniProt P55196)	0.035	0.083		0.03	-0.164	0.342		0.062	0.259	-0.045
BRMS1 (UniProt Q9HCU9)					0.512 (active)			0.137		
ARMC8 isoform 6 (UniProt Q8IUR7)						0.031			0.075	-0.021
ACVR1 (UniProt Q04771)	-0.194		0.011		0.037	0.015	0.017	-0.149	0.031	
ARFIP1 isoform 2 (UniProt P53367)	-0.106		0.051	0.031	-0.025		0.097	0.121	0.061	0.019
ADAMTS5 (UniProt Q9UNA0)	-0.171	-0.022		-0.164		-0.095		-0.572	0.222	0.02
BRD2 isoform 2 (UniProt P25440)	0.348		0.039	0.076		-0.033	0.014		-0.596	-0.053
AP4S1 (UniProt Q9Y587)	0.033		-0.017	-0.007	-0.097	0.107	0.02	0.102	0	-0.008
AARSD1 (UniProt Q9BTE6)			0.044	0.278			0.206	0.027	-0.285	0.119
ARL4A (UniProt P40617)								0.078		0.057
ATXN7L3 isoform 2 (UniProt Q14CW9)	0.013	-0.017		-0.09				0.137	-0.046	-0.042
ACP1 (UniProt P24666)	0.007		0.01	-0.123	0.001	0.071	-0.047	0.039	0.076	0.12
AKNA (UniProt Q7Z591)	0.079		-0.047				-0.02		0.177	
BRAF, A0A2R8Y8E0		-1.03 (active)		-0.021				-0.078	-0.006	
ATXN3 isoform 1 (UniProt P54252)		-0.08	0.012	-0.043		0.005	0.04	-0.016	0.02	0.179
ACTR3B (UniProt Q9P1U1)		-0.046	-0.05	0.198		0.019	0.014		0.147	
AUH (UniProt Q13825)		-0.007	-0.107	0.082		0.091	0.008	-0.185	0.279	0.096
